Experimental data from PubChem BioAssay AID1159580 (chemical genetic matrix, 2015).
Among all 5,500 compounds or so, about 2,000 (36%) were called active. Inconclusive results (about 18%) are left out. No stated cut-off is given here; in the data, active means normalized growth mostly below about 0.91 (no sharp cut-off); inconclusive means no clear call, values can overlap the other calls; inactive means mostly above about 0.92. The list shows a part of the results.

Experiment: chemical genetic growth profiling, strain panel (AID 1159580);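 further: tested at 20 µM; growth read once vehicle control cultures reached saturation at 30 °C; 1 = growth at the plate median or of vehicle wells; lower values mean less growth of the strain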
Conditions: growth OD
[1] = S. cerevisiae deletion strains, locus YAL013W, strain DEP1, active compounds read low
[2] = S. cerevisiae deletion strains, locus YBR229C, strain ROT2, active compounds read low
[3] = S. cerevisiae deletion strains, locus YDL101C, strain DUN1, active compounds read low
[4] = S. cerevisiae deletion strains, locus YDR150W, strain NUM1, active compounds read low
[5] = S. cerevisiae deletion strains, locus YEL061C, strain CIN8, active compounds read low
[6] = S. cerevisiae deletion strains, locus YGR078C, strain PAC10, active compounds read low
[7] = S. cerevisiae deletion strains, locus YHR030C, strain SLT2, active compounds read low
[8] = S. cerevisiae deletion strains, locus YHR087W, strain rtc3, active compounds read low
[9] = S. cerevisiae deletion strains, locus YJR043C, strain POL32, active compounds read low
[10] = S. cerevisiae deletion strains, locus YJR075W, strain HOC1, active compounds read low
[11] = S. cerevisiae deletion strains, locus YLR039C, strain RIC1, active compounds read low
[12] = S. cerevisiae deletion strains, locus YLR058C, strain SHM2 (second series), active compounds read low
[13] = S. cerevisiae deletion strains, locus YLR085C, strain ARP6, active compounds read low
[14] = S. cerevisiae deletion strains, locus YLR262C, strain YPT6, active compounds read low
[15] = S. cerevisiae deletion strains, locus YML094W, strain GIM5, active compounds read low
[16] = S. cerevisiae deletion strains, locus YMR219W, strain ESC1, active compounds read low
[17] = S. cerevisiae deletion strains, locus YMR263W, strain SAP30, active compounds read low
[18] = S. cerevisiae deletion strains, locus YNL153C, strain GIM3, active compounds read low
[19] = S. cerevisiae deletion strains, locus YNL298W, strain CLA4 (second series), active compounds read low
[20] = S. cerevisiae deletion strains, locus YNL322C, strain KRE1, active compounds read low
[21] = S. cerevisiae deletion strains, locus YNR030W, strain Alg12, active compounds read low
[22] = S. cerevisiae deletion strains, locus YPL055C, strain LGE1, active compounds read low
[23] = S. cerevisiae deletion strains, locus YPL241C, strain CIN2, active compounds read low
[24] = S. cerevisiae deletion strains, locus YPR135W, strain CTF4, active compounds read low
[25] = S. cerevisiae strains, strain wild type, active compounds read low
[26] = S. cerevisiae deletion strains, locus YAR019C, strain CDC15, active compounds read low
[27] = S. cerevisiae deletion strains, locus YBL105C, strain PKC1, active compounds read low
[28] = S. cerevisiae deletion strains, locus YBR135W, strain CKS1, active compounds read low
[29] = S. cerevisiae deletion strains, locus YBR136W, strain MEC1, active compounds read low
[30] = S. cerevisiae deletion strains, locus YBR160W, strain CDC28, active compounds read low
[31] = S. cerevisiae deletion strains, locus YDL017W, strain CDC7, active compounds read low
[32] = S. cerevisiae deletion strains, locus YDL028C, strain MPS1, active compounds read low
[33] = S. cerevisiae deletion strains, locus YDL108W, strain KIN28, active compounds read low
[34] = S. cerevisiae deletion strains, locus YDL132W, strain cdc53, active compounds read low
[35] = S. cerevisiae deletion strains, locus YDL214C, strain PRR2, active compounds read low
[36] = S. cerevisiae deletion strains, locus YDR052C, strain DBF4, active compounds read low
[37] = S. cerevisiae deletion strains, locus YDR054C, strain cdc34, active compounds read low
[38] = S. cerevisiae deletion strains, locus YDR226W, strain ADK1, active compounds read low
[39] = S. cerevisiae deletion strains, locus YDR477W, strain SNF1, active compounds read low
[40] = S. cerevisiae deletion strains, locus YER123W, strain YCK3, active compounds read low
[41] = S. cerevisiae deletion strains, locus YER133W, strain GLC7, active compounds read low
[42] = S. cerevisiae deletion strains, locus YFL009W, strain cdc4, active compounds read low
[43] = S. cerevisiae deletion strains, locus YFL029C, strain CAK1, active compounds read low
[44] = S. cerevisiae deletion strains, locus YFR003C, strain YPI1, active compounds read low
[45] = S. cerevisiae deletion strains, locus YFR019W, strain FAB1, active compounds read low
[46] = S. cerevisiae deletion strains, locus YFR028C, strain CDC14, active compounds read low
[47] = S. cerevisiae deletion strains, locus YGR040W, strain KSS1, active compounds read low
[48] = S. cerevisiae deletion strains, locus YGR052W, strain FMP48, active compounds read low
[49] = S. cerevisiae deletion strains, locus YGR092W, strain DBF2, active compounds read low
[50] = S. cerevisiae deletion strains, locus YHR079C, strain IRE1, active compounds read low
[51] = S. cerevisiae deletion strains, locus YHR082C, strain KSP1, active compounds read low
[52] = S. cerevisiae deletion strains, locus YHR205W, strain SCH9, active compounds read low
[53] = S. cerevisiae deletion strains, locus YIL147C, strain SLN1, active compounds read low
[54] = S. cerevisiae deletion strains, locus YJL095W, strain BCK1, active compounds read low
[55] = S. cerevisiae deletion strains, locus YJL128C, strain PBS2, active compounds read low
[56] = S. cerevisiae deletion strains, locus YJL157C, strain FAR1, active compounds read low
[57] = S. cerevisiae deletion strains, locus YJR016C, strain ILV3, active compounds read low
[58] = S. cerevisiae deletion strains, locus YJR066W, strain TOR1 (second series), active compounds read low
[59] = S. cerevisiae deletion strains, locus YJR066W, strain TOR1, active compounds read low
[60] = S. cerevisiae deletion strains, locus YKL048C, strain ELM1, active compounds read low
[61] = S. cerevisiae deletion strains, locus YKL067W, strain YNK1, active compounds read low
[62] = S. cerevisiae deletion strains, locus YKL101W, strain HSL1, active compounds read low
[63] = S. cerevisiae deletion strains, locus YKL193C, strain SDS22, active compounds read low
[64] = S. cerevisiae deletion strains, locus YKL203C, strain TOR2, active compounds read low
[65] = S. cerevisiae deletion strains, locus YLR113W, strain HOG1, active compounds read low
[66] = S. cerevisiae deletion strains, locus YLR133W, strain CKI1, active compounds read low
[67] = S. cerevisiae deletion strains, locus YLR403W, strain SFP1, active compounds read low
[68] = S. cerevisiae deletion strains, locus YML070W, strain DAK1, active compounds read low
[69] = S. cerevisiae deletion strains, locus YMR001C, strain CDC5, active compounds read low
[70] = S. cerevisiae deletion strains, locus YMR205C, strain PFK2 (second series), active compounds read low
[71] = S. cerevisiae deletion strains, locus YMR277W, strain FCP1, active compounds read low
[72] = S. cerevisiae deletion strains, locus YNL006W, strain LST8, active compounds read low
[73] = S. cerevisiae deletion strains, locus YNL020C, strain ARK1, active compounds read low
[74] = S. cerevisiae deletion strains, locus YNL161W, strain CBK1, active compounds read low
[75] = S. cerevisiae deletion strains, locus YNL183C, strain NPR1, active compounds read low
[76] = S. cerevisiae deletion strains, locus YNL207W, strain RIO2, active compounds read low
[77] = S. cerevisiae deletion strains, locus YNL222W, strain SSU72, active compounds read low
[78] = S. cerevisiae deletion strains, locus YNL307C, strain MCK1 (second series), active compounds read low
[79] = S. cerevisiae deletion strains, locus YOL078W, strain AVO1, active compounds read low
[80] = S. cerevisiae deletion strains, locus YOL136C, strain PFK27, active compounds read low
[81] = S. cerevisiae deletion strains, locus YOR061W, strain CKA2, active compounds read low
[82] = S. cerevisiae deletion strains, locus YOR119C, strain RIO1, active compounds read low
[83] = S. cerevisiae deletion strains, locus YOR231W, strain MKK1, active compounds read low
[84] = S. cerevisiae deletion strains, locus YOR329C, strain SCD5, active compounds read low
[85] = S. cerevisiae deletion strains, locus YPL031C, strain PHO85, active compounds read low
[86] = S. cerevisiae deletion strains, locus YPL153C, strain RAD53, active compounds read low
[87] = S. cerevisiae deletion strains, locus YPL204W, strain HRR25, active compounds read low
[88] = S. cerevisiae deletion strains, locus YPL209C, strain IPL1, active compounds read low
[89] = S. cerevisiae deletion strains, locus YPL256C, strain CLN2, active compounds read low
[90] = S. cerevisiae deletion strains, locus YPR025C, strain CCL1, active compounds read low
[91] = S. cerevisiae deletion strains, locus YPR106W, strain ISR1, active compounds read low
[92] = S. cerevisiae deletion strains, locus YPR111W, strain DBF20, active compounds read low
[93] = S. cerevisiae deletion strains, strain NNK1, active compounds read low
[94] = S. cerevisiae deletion strains, strain TSCII, active compounds read low

Measured: normalized growth

COc1ccc(Oc2ccc(C(F)(F)F)cc2[N+](=O)[O-])cc1
inactive: [1] 0.986 | [2] 0.96 | S. cerevisiae deletion strains, locus YCL061C, strain MRC1, active compounds read low 0.931 | [3] 0.924 | S. cerevisiae deletion strains, locus YDL134C, strain PPH21, active compounds read low 1.03 | [4] 0.886 | [5] 1.03 | [6] 0.951 | [7] 0.927 | [8] 0.993 | S. cerevisiae deletion strains, locus YJL187C, strain SWE1, active compounds read low 0.965 | [9] 0.946 | [10] 0.925 | [11] 0.901 | [12] 1.02 | [13] 0.896 | [14] 0.926 | [15] 1.06 | [16] 0.996 | [17] 0.917 | S. cerevisiae deletion strains, locus YMR307W, strain GAS1, active compounds read low 0.911 | [18] 0.947 | [19] 0.987 | [20] 1.01 | [21] 0.924 | [22] 0.898 | [23] 0.952 | [25] 0.978
active: [24] 0.624

COc1ccc(Oc2ccc([N+](=O)[O-])cc2C(=O)O/N=C(/N)c2ccc(C(F)(F)F)cc2)cc1
inactive: [26] 1 | [27] 0.991 | [28] 0.991 | [29] 0.996 | [30] 0.997 | [31] 1 | [32] 1 | [3] 0.988 | [33] 0.99 | [34] 0.982 | [35] 1.01 | [36] 1 | [37] 0.99 | [38] 0.987 | [39] 0.999 | [40] 0.983 | [41] 1 | [42] 0.998 | [43] 1 | [44] 1.01 | [45] 1 | [46] 0.998 | [47] 1 | [48] 1.01 | [49] 1.03 | [7] 0.92 | [50] 1 | [51] 1.11 | [52] 0.991 | [53] 1 | [54] 1 | [55] 0.957 | [56] 1.02 | [57] 1 | [58] 0.964 | [59] 1.07 | [60] 0.995 | [61] 0.999 | [62] 0.998 | [63] 1 | [64] 1.03 | [65] 0.919 | [66] 1.01 | [67] 1.01 | [68] 1.01 | [69] 1.01 | [70] 0.989 | [71] 1.01 | [72] 1 | [73] 1.02 | [74] 0.994 | [75] 1.04 | [76] 1 | [77] 0.997 | [78] 1 | [79] 1 | [80] 1.01 | [81] 1.01 | [82] 1.06 | [83] 0.985 | [84] 1 | [85] 0.988 | [86] 0.995 | [87] 1.01 | [88] 1 | [89] 0.927 | [90] 0.999 | [91] 0.993 | [92] 0.986 | [93] 0.982 | [94] 1

Cc1cc(Sc2c([N+](=O)[O-])cc(C(F)(F)F)cc2[N+](=O)[O-])c(Cl)cc1Cl
inactive: [26] 0.995 | [27] 1 | [28] 0.995 | [29] 0.995 | [30] 0.991 | [31] 0.999 | [32] 0.99 | [3] 0.995 | [33] 0.995 | [34] 0.99 | [35] 0.98 | [36] 0.993 | [37] 0.99 | [38] 0.978 | [39] 0.959 | [40] 0.97 | [41] 0.998 | [42] 0.992 | [43] 1 | [44] 0.997 | [45] 0.964 | [46] 0.996 | [47] 0.964 | [48] 1.01 | [49] 0.982 | [7] 0.928 | [50] 0.861 | [51] 0.988 | [52] 0.911 | [53] 0.996 | [54] 0.964 | [55] 0.955 | [56] 0.926 | [57] 1 | [58] 0.949 | [59] 0.961 | [60] 0.987 | [61] 0.994 | [62] 0.995 | [63] 0.999 | [64] 1 | [65] 1.02 | [66] 0.96 | [67] 0.931 | [68] 0.996 | [69] 1 | [70] 0.998 | [71] 0.995 | [72] 1 | [73] 0.924 | [74] 0.977 | [75] 1.04 | [76] 0.991 | [77] 0.991 | [78] 0.974 | [79] 0.995 | [80] 0.926 | [81] 0.967 | [82] 1.05 | [83] 0.976 | [84] 0.994 | [85] 0.928 | [86] 0.965 | [87] 0.947 | [88] 0.999 | [89] 0.99 | [90] 0.997 | [91] 0.996 | [92] 0.974 | [93] 0.99 | [94] 1

COc1c([N+](=O)[O-])cc(C(F)(F)F)cc1[N+](=O)[O-]
inactive: [1] 0.978 | [2] 1.01 | [3] 0.982 | [4] 0.964 | [5] 1.01 | [6] 0.975 | [7] 0.732 | [8] 1.04 | [9] 0.966 | [10] 1.03 | S. cerevisiae deletion strains, locus YKL190W, strain CNB1, active compounds read low 0.998 | [12] 1.02 | [13] 0.823 | [15] 0.903 | [16] 1 | [17] 0.971 | S. cerevisiae deletion strains, locus YNL128W, strain TEP1, active compounds read low 0.976 | [18] 0.985 | [19] 0.946 | [20] 0.971 | [21] 0.975 | [22] 0.989 | [23] 0.95 | [24] 0.902 | [25] 0.979
active: [11] 0.486 | [14] 0.453
